Compound activity as filed in PubChem BioAssay.
SENP8 block-1 – blocks human SENP8 cleavage of Nedd8 substrate. Q96LD8. recombinant SENP8, Nedd8 substrate fluorescence. inhibition, % at 20 µM. 0.64% of 360,000 active; in the data active means inhibition mostly above about 40%, no sharp cut-off; inactive means mostly below about 27%
SENP6 inh – SENP6 protease inhibition; AID 2599; Q9GZR1; Recombinant SENP6 catalytic domain, aminoluciferin luminescence; 1.8% of 330,000 active; inhibition, % at 10 µM;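 active means inhibition above about 50% at the single tested dose, limit read from the data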
C8 TRAIL sens – caspase-8 TRAIL sensitization | NB7+C8 cells + TRAIL, ATPlite viability luminescence | inhibition (viability loss, TRAIL sensitization), % at 10 µM | 1% of 360,000 active | AID 624354;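 active means compounds causing at least 50% loss of cell viability in the single-dose screen, relative to plate controls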
SENP7 block – SENP7 protease inhibition | Q9BQF6 | 1.5% of 330,000 active | inhibition, % at 5 µM | recombinant SENP7, Z-RLRGG-aminoluciferin luminescence, 40 min;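 active means inhibition above about 50% at the single test dose, limit read from the data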
Target sequence (Q9BQF6 706-1050 limits assumed): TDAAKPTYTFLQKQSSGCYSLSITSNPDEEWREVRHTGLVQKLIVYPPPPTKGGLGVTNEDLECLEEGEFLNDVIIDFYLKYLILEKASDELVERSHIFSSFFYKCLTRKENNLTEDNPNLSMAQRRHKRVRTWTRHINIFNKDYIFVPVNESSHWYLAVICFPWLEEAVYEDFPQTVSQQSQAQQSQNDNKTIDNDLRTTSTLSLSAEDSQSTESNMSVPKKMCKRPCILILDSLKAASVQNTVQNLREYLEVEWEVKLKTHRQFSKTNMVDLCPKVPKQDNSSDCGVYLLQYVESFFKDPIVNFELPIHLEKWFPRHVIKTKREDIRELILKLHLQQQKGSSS
PPC-1+TRAIL kill – kills PPC-1 cancer cells in the presence of TRAIL; AID 1443; PPC-1 cells + TRAIL, ATPLite viability luminescence; 0.41% of 220,000 active; cell killing (% activity), % at 4 µM or 5 µM;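 active means cell killing above 50% in the first pass at 4 µM, then a duplicate retest at 5 µM averaging 50% or more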
SENP8 block-2 – inhibitors of human SENP8 protease. inhibition, % at 10 µM. 1.2% of 330,000 active. purified SENP8, Z-RLRGG-aminoluciferin cleavage, luminescence. AID 2540; in the data active means inhibition above about 50%
SENP8 conf – confirmation of human SENP8 protease inhibitors; 40% of 6,200 active; Recombinant SENP8, Z-RLRGG-aminoluciferin luminescence, 60 min; shares compounds with SENP7 block; inhibition, % at 12.5 µM;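 active means mean inhibition across replicates above about 50%, limit read from the data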
SENP6 conf – confirmation of human SENP6 protease inhibitors; shares compounds with SENP7 block; recombinant SENP6, Z-RLRGG-aminoluciferin luminescence; inhibition, % at 12.5 µM; 58% of 6,200 active; AID 488915
SENP7 conf – confirmation of human SENP7 protease inhibitors; shares compounds with SENP7 block; recombinant SENP7, Z-RLRGG-aminoluciferin luminescence, 40 min; inhibition, % at 12.5 µM; 69% of 6,200 active
Casp3 SENP sel – selectivity test for SENP inhibitors: human caspase-3 inhibition; shares compounds with SENP7 block; purified caspase-3, Z-DEVD-aminoluciferin luminescence, 60 min; inhibition, % at 12.5 µM; 60% of 6,200 active; AID 488918;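 active means mean inhibition above about 50%, limit read from the data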
Target sequence (P42574 28-227 limits assumed): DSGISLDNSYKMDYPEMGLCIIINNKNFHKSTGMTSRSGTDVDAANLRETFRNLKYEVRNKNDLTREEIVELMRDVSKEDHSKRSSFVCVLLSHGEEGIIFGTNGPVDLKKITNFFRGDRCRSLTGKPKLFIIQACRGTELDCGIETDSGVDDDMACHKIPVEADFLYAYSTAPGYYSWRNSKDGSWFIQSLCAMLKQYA
SENP luc ctr – luminescence interference (SENP counter-screen). shares compounds with SENP7 block. Pre-incubated SENP8/Z-RLRGG-aminoluciferin, luciferase luminescence interference. inhibition, % at 12.5 µM. 39% of 6,200 active. AID 488919;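 active means mean inhibition above about 50% when retested at one dose, limit read from the data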
A number is an active result; – = inactive; · = no result shown. Rows were chosen to be rich in hits. Some 3% of all compounds tested hit in one or more screens of this group.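 How the source made its calls, unless noted: active means mean inhibition above about 50% in the one-dose retest (limit read from the data); inactive means the rest.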

SMILES	SENP8 block-1	SENP6 inh	C8 TRAIL sens	SENP7 block	PPC-1+TRAIL kill	SENP8 block-2	SENP8 conf	SENP6 conf	SENP7 conf	Casp3 SENP sel	SENP luc ctr
O=C(Nc1sc2c(c1C(=O)O)CCCCC2)c1ccccc1F	–	96	–	86	–	94	97	98	102	95	80
Cc1nn2c(-c3ccc(Cl)cc3)nnc2s1	–	–	–	–	–	–	·	·	·	·	·
O=C(Nc1ccc2[nH]c(=S)sc2c1)Nc1ccccc1F	–	97	–	99	–	95	99	100	104	98	90
CCc1ccc(S(=O)(=O)N/N=C\c2ccc3c(c2)OCO3)cc1	–	–	–	–	·	–	·	·	·	·	·
O=S(=O)(NCC(c1cccnc1)N1CCN(c2ccccc2)CC1)c1cccs1 (stereo not given)	–	–	–	–	–	–	·	·	·	·	·
CCOC(=O)[C@]12CCCC=C1N(Cc1cccc3ccccc13)C(=O)[C@H](CC(=O)N1CCN(C(=O)c3ccco3)CC1)C2	–	·	–	·	·	·	·	·	·	·	·
Cc1occc1C(=O)/C(C#N)=C/c1ccc(O)c(Br)c1	–	98	–	93	·	97	98	100	103	97	97
CCOc1ccccc1N=NC1C(=O)N(C(N)=S)N=C1C (stereo not given)	–	–	–	–	·	–	·	·	·	·	·
CNc1ccc(Cl)cc1S(=O)(=O)c1ccccc1[N+](=O)[O-]	–	·	–	·	·	·	·	·	·	·	·
Cc1ccc(N2C(=O)c3ccccc3C2=O)cc1	–	–	–	–	–	–	·	·	·	·	·
Cc1ccc(NC(=O)c2ccc(Cl)nc2)cc1	–	–	–	–	–	–	·	·	·	·	·
CCOC(=O)c1sc(NC(=O)CSc2n[nH]c(CC(C)C)n2)nc1C	–	–	–	–	–	–	·	·	·	·	·
CN(C)N1C(=O)c2c(Cl)c(Cl)c(Cl)c(Cl)c2C1=O	–	·	–	·	·	·	·	·	·	·	·
CCc1c(C)nc2cc(-c3ccc(Cl)cc3)[nH]n2c1=O	–	–	–	–	·	–	·	·	·	·	·
Cc1cccnc1NC(=O)Nc1ccc(F)cc1	–	–	–	–	–	–	·	·	·	·	·
CCCCNC(=O)c1nc(C2CCN(S(=O)(=O)c3ccc(S(C)(=O)=O)cc3)CC2)oc1-c1ccccc1	–	·	–	·	·	·	·	·	·	·	·
CCOc1ccc(N=Cc2c(C)[nH]n(-c3nc4ccccc4[nH]3)c2=O)cc1	–	94	87	85	74	80	–	–	50	75	69
COc1ccc(OC(=O)c2ccc3nsnc3c2)cc1	–	–	–	59	–	–	–	–	–	–	–
Cc1ccc(-c2cc(C(=O)N3CCCCCC3)no2)cc1	–	60.8	–	–	·	–	–	–	–	–	–
CC(=O)Nc1cccc(NC(=S)Nc2cccc3ccccc23)c1	–	–	–	–	·	–	·	·	·	·	·
O=C(O)c1cccc(N/N=C/c2ccc(F)c(F)c2)c1	–	101	–	–	–	94	99	99	102	86	98
CCCOc1cccc(C(=O)Nc2ccc3c(c2)OCCO3)c1	–	77	52	66	·	53	69	67	86	59	55
O=C(/C=C/c1ccccc1Cl)Nc1ccncc1	–	62	–	–	–	–	–	–	68	–	58
Cc1c(Cl)ccc2c(C(N)=O)cc(-c3ccccn3)nc12	–	–	–	–	–	–	·	·	·	·	·
O=C1C=C(Nc2ccc(F)cc2)c2ccccc2C1=O	–	82	58	–	·	72	–	89	–	–	–
SMILES	SENP8 block-1	SENP6 inh	C8 TRAIL sens	SENP7 block	PPC-1+TRAIL kill	SENP8 block-2	SENP8 conf	SENP6 conf	SENP7 conf	Casp3 SENP sel	SENP luc ctr
Cc1cc(C)c(NC(=O)C2C(=O)Nc3ccccc3C(=O)N2C(C)(C)C)c(C)c1 (stereo not given)	–	·	–	·	·	·	·	·	·	·	·
CS(=O)(=O)N1N=C(c2ccc(Br)cc2)CC1c1cccs1 (stereo not given)	–	61	–	–	–	–	–	–	83	56	–
CC(/C=N/N1CCN(c2ccccc2)CC1)=C\c1ccco1	–	95.7	–	98.1	–	95.1	–	86.6	90.6	71.2	–
CCOC(=O)[C@]12CCC=C1N(Cc1ccco1)C(=O)[C@H](CC(=O)NCc1ccc(C)o1)C2	–	·	–	·	·	·	·	·	·	·	·
Cc1ccccc1-c1cc2nc(NCc3ccc(N(C)C)cc3)n(C)c(=O)c2s1	–	·	–	·	·	·	·	·	·	·	·
O=C(CCNC(=O)c1ccccc1Cl)Nc1ccc(S(=O)(=O)Nc2nccs2)cc1	–	–	–	–	·	–	·	·	·	·	·
COc1ccccc1N=c1oc2cc(O)ccc2cc1C(N)=O	–	91.3	–	–	–	–	99.2	99.8	100.9	98.9	91.8
CCOC(=O)Cn1c2ccc(C)cc2c2nc(C)sc21	–	51	–	–	–	–	–	–	–	–	–
CC1CCCC(C)N1C(=O)CSc1nc(N)c(-c2ccccc2)c(=O)[nH]1 (stereo not given)	–	–	–	87	–	–	–	–	–	–	–
Cc1ccc(C)c(OCc2cc(C(=O)NC(c3ccccn3)C(F)(F)F)no2)c1 (stereo not given)	–	–	–	–	·	–	·	·	·	·	·
CC(/C=N/n1c(-c2ccccc2)n[nH]c1=S)=C\c1ccco1	–	–	–	–	–	–	·	·	·	·	·
Cc1ccc(NC(=O)COC(=O)C2=NN(c3ccccc3)C(=O)CC2)c(Br)c1	–	–	–	–	·	–	·	·	·	·	·
C/C(=N\NC(=O)Cn1cc([N+](=O)[O-])cn1)c1ccc(O)cc1	–	–	–	–	–	–	·	·	·	·	·
COc1ccccc1/C=C/C(=O)Nc1cccnc1	–	–	–	–	·	–	·	·	·	·	·
CCc1noc(C)c1C(=O)Nc1nc2c(F)cc(F)cc2s1	–	90	–	73	·	83	52	86	98	87	51
O=C1OC(Nc2ccc3ncccc3c2)c2ccccc21 (stereo not given)	–	72	–	–	–	–	–	–	–	–	–
Cn1c2ccccc2c(=O)c2ccc(NCCc3cccs3)cc21	–	68	–	–	·	66	81	88	97	79	–
CSc1ncccc1C(=O)OCC(=O)c1cc(C)n(C)c1C	–	54	–	–	·	–	–	–	82	73	–
O=C(N/N=C\c1ccc([N+](=O)[O-])s1)c1cncc(Br)c1	–	70	–	–	–	–	–	–	–	–	–
Cc1ccccc1C1=NC(c2ccc(F)cc2F)ON1 (stereo not given)	–	66	–	–	–	–	–	–	–	–	–
C[C@H](CO)N1C[C@H](C)[C@H](CN(C)S(=O)(=O)c2ccc(Cl)cc2)OCc2cnnn2CCCC1=O	–	·	–	·	·	·	·	·	·	·	·
N#Cc1ccc(Cn2ccnc2C(=O)Nc2ccccc2)cc1	–	–	–	–	–	–	·	·	·	·	·
